# Test results from PubChem BioAssay (NCI).
# The panel holds about 83,000 compounds, 20% with a hit somewhere; the sample as a whole holds those more often.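 Interpretation: 100, growth as untreated; towards 0, rising growth inhibition; 0, no net growth; 0 to -100, cell death. Compounds scoring below 10 were considered active.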 Unmarked numbers belong to inactive results. The source made the active and inactive calls.
# Test system: DU-145 prostate
# Experiment: NCI-60 one-dose screen, 48 h (100 = growth as untreated, 0 = no growth, -100 = all killed)
# Conditions: 10 µM unless noted
row,SMILES,growth
1,COc1cc2nc(Cl)nc(Nc3cccc(C4=Nc5c(N)nc(N)nc5NC(c5ccccc5)C4)c3)c2cc1OC (stereo not drawn),85.9%
2,C#C[C@]1(O)CC[C@H]2[C@@H]3CC=C4c5sc(-c6ccc7c(c6)OCO7)nc5CC[C@]4(C)[C@H]3CC[C@@]21C,20.1%
3,CCO/C=N/C1=C(C#N)C(c2ccc(F)cc2)c2sc3c(C)cccc3c2O1 (stereo not drawn),12.4%
4,COc1ccc(/C=C(\C#N)C(=O)N2c3ccccc3Sc3ccc(SC)cc32)cc1F,97.3%
5,NC(N)=Nc1ccc(Oc2cccc(Nc3ccc(Cl)c(C(F)(F)F)c3)c2)cc1,47.8%
6,COc1ccccc1-n1cc(C#N)c(N)c1C(=O)c1ccc(Br)cc1,97.3%
7,Cc1cccc(/C=C/C(=O)Nc2ncc(Cc3cccc(C)c3)s2)c1,8.51% (active)
8,C=C(C=O)[C@@H]1CC[C@]2(C)[C@H](CC=C3[C@H]4[C@@H](C)[C@H](C)CC[C@]4(C(=O)OC)CC[C@]32C)[C@@]1(C)CCC#N,16.7%
9,NC(N)=Nc1ccc(Oc2cccc(Nc3ccc(Br)c(C(F)(F)F)c3)c2)cc1,22.8%
10,Nc1nc(N)c2c(n1)NC(c1ccc(C(F)(F)F)cc1)CC(c1ccc(Nc3nc(NCCO)nc(N4CCOCC4)n3)cc1)=N2 (stereo not drawn),79.2%
11,COc1ccccc1-n1cc(C#N)c(N)c1C(=O)c1ccc(C)cc1,99.2%
12,O=C(CCn1c[n+](CC(=O)c2ccc(F)cc2)c2ccccc21)Nc1cccc2cccnc12,96.6%
13,C#CCn1cccc1CNc1ccc(OC)cc1,-96.6% (active)
14,NC(N)=Nc1ccc(Oc2cccc(Oc3ccc(Cl)c(C(F)(F)F)c3)c2)cn1,-91.9% (active)
15,CCn1c2ccccc2c2cc(-n3nncc3-c3ccccc3)ccc21,13.3%
16,COc1ccc(COc2ccc(/C=C3\C(=O)Nc4ccccc43)cc2OC)cc1,109%
17,O=C(CCn1cc[n+](CC(=O)c2ccc(-c3ccccc3)cc2)c1)Nc1cccc2cccnc12,90.9%
18,C[C@@H]1C[C@H]2C(=O)O[C@@H](C)C(NC(=O)[C@H](Cc3cc(F)cc(F)c3)NC(=O)Nc3ccc(C4CC4)cc3F)C(=O)N3CCC[C@H]3C(=O)N3CCCC[C@H]3C(=O)N[C@@H](CO)C(=O)N2C1 (stereo partly drawn),25.6%
19,CCOC(=O)c1c(Nc2ccccc2)nn2c(-c3ccccc3)ccnc12,97.5%

row,SMILES,growth
1,C#C[C@]1(O)CC[C@H]2[C@@H]3CC=C4c5sc(-c6cccc(O)c6)nc5CC[C@]4(C)[C@H]3CC[C@@]21C,2.17% (active)
2,C#C[C@]1(O)CC[C@H]2[C@@H]3CC=C4c5sc(-c6ccc(C)cc6)nc5CC[C@]4(C)[C@H]3CC[C@@]21C,39.8%
3,NS(=O)(=O)c1ccc(-n2cc(-c3cccc(NC(=O)c4ccc(N5CCOCC5)c(C(F)(F)F)c4)c3)nn2)cc1,41.1%
4,CCO/C=N/C1=C(C#N)C(c2ccc(OC)cc2)c2sc3c(CC)cccc3c2O1 (stereo not drawn),17.6%
5,O=C(CN1CCN(c2cc(=O)[nH]c3ccc(F)cc23)CC1)Nc1ccc(Cl)cc1,78.1%
6,COc1cc2nc(Cl)nc(Nc3cccc(C4=Nc5c(N)nc(N)nc5NC(c5ccc6c(c5)OCO6)C4)c3)c2cc1OC (stereo not drawn),81.4%
7,CC1(C)NCCC[C@]2(C)[C@H]3C/C(=N\O)C4[C@@H]5C[C@@](C)(CO)CC[C@]5(C)CC[C@@]4(C)[C@]3(C)CC[C@@H]12 (stereo partly drawn),106%
8,C#Cc1nc(/C=C/C(=O)c2nccn2C)cs1,-45.6% (active)
9,COc1cc2nc(Cl)nc(Nc3cccc(C4=Nc5c(N)nc(N)nc5NC(c5ccc(Cl)cc5)C4)c3)c2cc1OC (stereo not drawn),87.7%
10,CC(C)(C)c1ccc(C(=O)Nc2sc3c(c2C(N)=O)CCC(O)C3)cc1 (stereo not drawn),58.6%
11,COc1ccc(-c2nc3cccc(O)c3c(=O)n2Cc2ccccc2)cc1COc1ccc(NC(C)=O)cc1,50.2% [3 µM]
12,N#Cc1cn(Cc2ccc(Cl)cc2Cl)c(C(=O)c2ccc(Br)cc2)c1N,99.7%
13,O=C(CCn1c[n+](CC(=O)c2ccc(-c3ccccc3)cc2)c2ccccc21)Nc1cccc2cccnc12,78.9%
14,Cc1ccc(-c2nnc(SCc3ccc(O)c4ncccc34)o2)cc1,28.7%
15,Cc1ccc(S(=O)(=O)N(CC[C@@H]2C[C@H]2c2cc3ccccc3o2)S(=O)(=O)c2ccc(C)cc2)cc1,98.7%
16,COc1ccc(Cn2cc3c(c2-c2cc(OC)c(OC)c(OC)c2)CCc2c(CN4CCCC4)noc2-3)cc1,22.7%
17,Cc1nn(-c2ccccc2)c2ncnc(N/N=C/c3cccc(O)c3)c12,67.9%
18,COc1ccc(C2CC(c3ccc(Nc4nc(NCCO)nc(N5CCOCC5)n4)cc3)=Nc3c(N)nc(N)nc3N2)cc1 (stereo not drawn),103%
19,O=C(CN1CCN(c2cc(=O)n(-c3ccccc3)c3ccccc23)CC1)Nc1ccc(F)cc1,68.5%
